# Records with an inconclusive call do not appear. Unmarked numbers belong to inactive results. The call rests on the fitted dose curve; in most records, active means well fitted curve in the direction sought with a large enough effect; inconclusive means small, poorly fitted or top-dose-only effect, or another doubt; inactive means no such curve, though single readings can be large or run the other way.
# Assay: KB-8-5-11 P-gp reporter qHTS against the NCATS DSHEA and TCM libraries (AID 1919977); further: 0% is about no effect
# Conditions: KB-8-5-11 cells; series mostly up to 26.1 µM; activity change, negative = inhibition: at the top concentration
# Excerpt: Assay Development and Screening Technology Laboratory (ADST)
# National Center for Advancing Translational Sciences (NCATS), Rockville, MD
# National Institute of Health (NIH), Bethesda, Maryland
# Dietary Supplements and Natural Products have minor oversight of their safety and efficacy. We assembled a collection of Dietary Supplements and Natural Products (DSNP) as well as Traditional Chinese Medicinal (TCM) Plant extracts, which were screened against an in vitro panel of assays, including a liver cytochrome p450 enzyme panel, CAR/PXR signaling pathways, and P-gp transporter assays, to assess their activity. This pipeline facilitated the interrogation of Natural Product-Drug Interaction (NaPDI) through prominent metabolizing pathways. In addition, we compared the activity profiles of the DSNP/TCM substances with those of an approved drug collection. Many of the approved drugs have well-annotated mechanisms of action (MOA) while the MOAs for most of the DSNP and TCM samples remain unknown. Based on the premise that compounds with similar activity profiles tend to share similar targets or MOA, we clustered the library activity profiles to identify overlap with the NCATS Pharmaceutical Collection to predict the MOAs of the DSNP/TCM substances. Overall, we highlight four significant bioactivity profiles (measured by p-values) as examples of this prediction. To assess broad cytotoxicity, we employed screening against a HepG2 cell line. In addition, transporter-mediated drug interactions are utilized in the characterization of DDIs using a P-glycoprotein (P-gp) assays. To profile potential P-gp activity, a differential cell viability was measured against two cell lines: a parental KB-3-1 human cervical adenocarcinoma cell line and the drug-resistant subline KB-8-5-11 that overexpresses P-gp.
# To this end, we profiled both collections for potential CAR and/or PXR activity, employing a previously published 1536-well qHTS assay.
# [1] Lee TD, et al. A High-Throughput Screen of a Library of Therapeutics Identifies Cytotoxic Substrates of P-glycoprotein. Mol Pharmacol. Nov 2019;96(5):629-640. doi:10.1124/mol.119.115964
# PROTOCOL TABLE (as described by Inglese J, Shamu CE and Guy RK. 2007)
# SEQUENCE No. (e.g., 1, 2, 3, etc.); PARAMETER (e.g., Cells, Incubation, Reagent, etc.); VALUE; DESCRIPTION.
# 1; Cells; 5 uL; KB-8-5-11 cells, white solid-bottom tissue treated Greiner plate.
# 2; Incubation; 4 hrs; 37C, 95% humidity, 5% CO2.
# 3; Compounds and control; 23 nL; Kalypsis pin tool (Wako USA) equipped with a 1536-well pin head to transfer to the assay plates.
# 4; Incubation; 72 hrs; 37C, 95% humidity, 5% CO2.
# 5; Reagent; 2.5 uL; CellTiter-Glo.
# 6; Centrifuge; 1000 RPM; 15 seconds.
# 7; Incubation; 30 min; room temperature.
# 8; Read; Luminescence; ViewLux plate reader.
# NOTES (numbers refer to Sequence numbers above)
# 1. P-gp-overexpressing subline KB-8-5-11 were maintained in DMEM (Thermofisher catalog #11965) with 10% FBS and 1% penicillin/streptomycin at 37C in 5% CO2. For KB-8-5-11 cells, colchicine was added to the medium at a concentration of 100 ng/ml (after initial cell attachment). For the screen, assay medium was identical to culture medium except for KB-8-5-11, where colchicine was excluded from the medium. Briefly, 5 uL of cells at 1 x 10^5 cells/mL (500 cells/well) were dispensed into a 1536-well white solid-bottom tissue treated plate (Greiner Bio-One) using a Multidrop Combi dispenser.
# 2. Plates were incubated at 37C, 95% humidity, 5% CO2 for ~4 hours to allow for cell attachment.
# 3. Compounds and intraplate control (Bortezomib; final concentration range 228 pM - 7.5 uM) were transferred (16 nL) via pintool (Wako Automation), for a final concentration of 15.6 nM - 30.0 uM (most substances).
# 4. Plates were incubated for ~72 hours at 37C, 95% humidity, 5% CO2.
# 5. Plates were then dispensed with 2.5 uL of CellTiter-Glo.
# 6. The assay plates were centrifuged for 15 seconds at 1,000 RPM's.
# 7. The plates were incubated for 30-minute at room temperature.
# 8. […]
row,SMILES,"activity change, negative = inhibition"
1,NC(=O)NC1NC(=O)NC1=O (stereo not drawn),0.911%
2,O=C(O)CCCC[C@@H]1SC[C@@H]2NC(=O)N[C@@H]21,-1.8%
3,CC(C)=CCC[C@@](C)(O)[C@H]1CC=C(C)CC1,-6.45%
4,NNC(=O)c1ccncc1,2.35%
5,Nc1ccc(C(=O)O)cc1,6.16%
6,CC12CCC(CC1)C(C)(C)O2,2.39%
7,O=C(O)c1cc(O)c(O)c(O)c1,6.54%
8,CCCCCCCCCCCCCCCCCC(=O)O,-4.33%
9,C=CCc1ccc(O)c(OC)c1,-6.63%
10,O=C(O)c1cccnc1,-0.975%
11,CCCCCCCCCCCCCCCC(=O)O,-11.4%
12,Cc1ccc(C(C)C)c(O)c1,7.24%
13,NC(=O)c1cnccn1,-7.89%
